# Assay outcomes (PubChem BioAssay)
# LASV entry inh: Lassa virus entry inhibition; Lassa virus pseudotype entry inhibition, cell reporter; Potency, µM (highest dose often 37.9 µM), for the others: top-dose activity change, negative = inhibition, hits mostly inhibitors; hit rate 1.2% among 300,000; calls by dose curve; tested in HEK293 cells; note: potency is the fitted concentration of half-maximal effect; nearly all actives have a fitted effect of over 50% in size
# VACV Venus inh: inhibitors of vaccinia virus (Venus reporter) | Vaccinia virus Venus reporter expression, fluorescence | Potency, µM (series often up to 36.5 µM), without a hit: at the top dose activity change, negative = inhibition, most hits filed as inhibitors | hit rate 0.46% among 330,000 | AID 720580; calls by dose curve; tested in A549 cells; note: potency is the fitted concentration of half-maximal effect; nearly all actives have a fitted effect of over 30% in size
# VACV mCherry inh: vaccinia inhibition (mCherry reporter) | Vaccinia virus mCherry reporter infection, fluorescence | Potency, µM (highest dose often 36.5 µM), for inactives: top-dose activity change, negative = inhibition, usual class: inhibitors | hit rate 0.63% among 310,000 | AID 720579; calls by dose curve; tested in A549 cells; note: potency is the fitted concentration of half-maximal effect; nearly all actives have a fitted effect of over 35% in size
# Marburg entry inh: inhibitors of Marburg virus binding or cell entry. hit rate 1.8% among 300,000. Marburg virus pseudotyped entry inhibition, cell reporter. AID 540276. Potency, µM (series often up to 37.8 µM), for inactives: top-dose activity change, negative = inhibition, most hits filed as inhibitors; calls by dose curve; tested in HEK293 cells; note: potency is the fitted concentration of half-maximal effect
# FMDV antiviral: antivirals against foot and mouth disease virus; FMDV antiviral cell-based qHTS; Potency, µM (series often up to 57.9 µM), without a hit: at the highest dose activity change, negative = inhibition, most hits filed as inhibitors; hit rate 1.2% among 410,000; calls by dose curve; tested in HEK293T cells; note: read-out not given here; potency is the fitted concentration of half-maximal effect; nearly all actives have a fitted effect of over 45% in size
# HCMV inh: human cytomegalovirus inhibition; HFF cells, HCMV-luciferase reporter, 72 h; hits give low values; activity change, negative = inhibition, % at 57.5 µM; hit rate 4.5% among 410,000; in the data active = activity change below about -60%; inconclusive = no clear call, values can overlap the other calls; inactive = above about -39%
#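 Luciferase read-out from HCMV-luciferase-infected HFFs (MOI 1 PFU/cell) 72 h post infection at 37C; compounds added after 16 h cell attachment; activity normalized between buffer-only basal and Salinomycin (10uM) inhibitor controls.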
# Numbers without * were called inactive; i = inactive; u = inconclusive; x = not tested or not shown; ! = not confirmed by another sample; [ ] = remark or other dose. The list is not random: actives were taken first. Their share in the collection is about 6.5%. % is set by controls: 0 for no effect and ±100 for the full control effect.
SMILES,LASV entry inh,VACV Venus inh,VACV mCherry inh,Marburg entry inh,FMDV antiviral,HCMV inh
COc1ccc2[nH]c3c(c2c1)[C@@H]1CCN2C(=O)CCC[C@H](C3)[C@H]12,x,-4%,-8%,x,1%,-61*
COc1cc(CN2CCOc3ccc(CN4CCN(CCO)CC4)cc3C2)ccc1F,x,-4%,-15%,x,-14%,x
CCN(CC)c1ccc(C(=O)NCc2ccc3c(c2)CCN3C(=O)c2ccc(F)cc2)cc1,-1%[46.1 µM],-18%,u,x,-17%,19
Cc1nnc(SCC(=O)Nc2nccs2)n1C(C)C,33%[46.1 µM],-1%,-15%,14%[46.1 µM],-7%,30
NC(=O)C1CCCN(Cc2ccc3c(c2)CN(Cc2ccccc2)CCO3)C1 (centres undefined),x,1%,-5%,x,2%,x
Cc1ccc(NC(=O)C2CCCN(c3nc4ccccc4s3)C2)c(C)c1 (centres undefined),12%[46.1 µM],-15%,-12%,1%[46.1 µM],-22%,7
CC(=O)Nc1ccc(N2C(=O)c3cccc4c(O)ccc(c34)C2=O)cc1,x,272%,i,x,-15%,u
CCOc1ccc(-n2c(=O)c3ccccc3c3ccccc3c2=O)cc1,-21%,-11%,u,-25%[46.1 µM],u,56
CC1CCCN(CCCNC(=O)c2ccc3c(c2)N(Cc2ccccc2F)C(=O)c2ccccc2S3(=O)=O)C1 (centres undefined),-19%[46.1 µM],-26%,u,u,3%,-70*!
COc1ccc(NC(=O)CC2C(=O)N(c3cccc(OC)c3)C(=O)N2CCC2=CCCCC2)cc1 (centres undefined),11µM*,-13%,-11%,u,-21%,-9
CCC[C@H]1[C@@H](NS(=O)(=O)c2ccc(Br)cc2)CC[C@@]23CCCN2C(=O)CCC[C@@H]13,x,x,x,x,x,29
O=C(/C=C/c1ccc(Cl)c([N+](=O)[O-])c1)Nc1ccc(N2CCCC2)c(Cl)c1,-2%,11%,i,u,-18%,-68*
Cc1csc2nc(COC(=O)c3ccc(F)cc3)cc(=O)n12,-3%[46.1 µM],-10%,2%,x,u,18
CC(NC(=S)NC1CCCCC1)c1ccc(C(C)(C)C)cc1 (centres undefined),u,u,-18%,u,0%,-97*
CCNC(=O)CC1C(=O)N(c2ccc(F)cc2)C(=O)N1CCOC (centres undefined),-2%[46.1 µM],12%,2%,6%[46.1 µM],-20%,10
O=C(Cc1ccccc1)NCCSCc1ccco1,0%,0%,-21%,4%,x,-13
CCOC(=O)c1c(NC(=O)c2cc(=O)c3cc(Cl)ccc3o2)sc(C)c1C,16%[46.1 µM],-5%,4%,27%[46.1 µM],-24%,8
Cc1ccc(S(=O)(=O)N2CCCC2CNC(=O)C(=O)NCCN2CCOCC2)cc1 (centres undefined),-1%,-4%,-13%,-15%,4%,-21
Cc1cccc(CNC(=O)c2ccc(N3Cc4ccccc4Oc4ncccc43)s2)c1,u,-8%,-4%,x,0%,-3
COC(=O)c1ccc(-c2cccc3c2OC(CNC(=O)/C=C/c2ccc(OC)c(OC)c2)C3)nc1 (centres undefined),x,-26%,-26%,x,-4%,x
CN(C(=O)c1ccc(NC(=O)Cc2ccc(NC(=O)C3CCCN(C(=O)CCc4ccccc4)C3)cc2)cc1)C1CC1 (centres undefined),x,u,u,x,u,-86*
c1ccc(-c2cc3c(ccc4nonc43)nn2)cc1,-9%,6%,-6%,3%,18%,37
Cc1ccc(NC(=O)c2nc[nH]c2C(=O)NCCCCCNC(=O)OC(C)(C)C)cc1,x,u,-12%,x,u,-64*
CN(C(=O)c1cccc(NC(=O)Cc2ccc(NC(=O)C3CCCN(C(=O)CCc4ccccc4)C3)cc2)c1)C1CCCC1 (centres undefined),x,u,16µM*,x,u,-72*
CC(=O)Nc1ccc(NC(=O)c2c(C)nn(Cc3ccccc3)c2Cl)cc1,-3%[46.1 µM],-2%,u,u,15%,-19
SMILES,LASV entry inh,VACV Venus inh,VACV mCherry inh,Marburg entry inh,FMDV antiviral,HCMV inh
CC(C)(C(=O)O)c1ccc([C@@H](O)CCCN2CCC(C(O)(c3ccccc3)c3ccccc3)CC2)cc1,x,x,x,10%,x,x
Cc1ccc(Cn2c(=N)c(C(=O)NCC3CCCO3)cc3c(=O)n4cccc(C)c4nc32)cc1 (centres undefined),-10%[46.1 µM],-9%,0%,u,7%,-107*
CCN1CCN(Cc2ccc(NC(=O)c3cc(NC(=O)C(=O)c4c[nH]c5ccccc45)cc(OC)c3)cc2C(F)(F)F)CC1,x,10µM*,u,x,u,-101*
CCOC(=O)c1c(C)[nH]c(C(=O)C(C)Sc2ccc(Cl)cc2)c1C (centres undefined),u,7.1µM*,-12%[1.46 µM],u,21%,75
Cn1cc(CN2CCC(C(=O)NC(c3ccc(-c4ccccc4)cc3)c3cnccn3)CC2)c2ccccc21 (centres undefined),x,11µM*,u,x,0%,-11
O=C(NCc1ccccc1Cl)c1ccc(S(=O)(=O)Nc2cccc(C(F)(F)F)c2)cc1,u,-6%,i,u,3%,-66*
COC(=O)c1ccccc1NC(=O)c1c(C)oc2ncn(C)c(=O)c12,20%[46.1 µM],-3%,-3%,7%[46.1 µM],12%,-91*
Cc1cc(C)cc(N(CC(=O)Nc2c(C)cc(C)cc2C)S(=O)(=O)c2c(C)nn(C)c2C)c1,0%[46.1 µM],-12%,-11%,x,-17%,-10
O=C(c1ccc2c(=O)n(-c3ccccc3)c(=O)[nH]c2c1)N1CCCCC1,-19%,-13%,i,-18%,x,-66*
CCC12CN3CC(C)(CN(C1)C3c1ccccc1C)C2=O (centres undefined),4%[46.1 µM],-11%,-7%,5%[46.1 µM],-6%,-7
CCCS(=O)(=O)NC(=O)C1(C)CCCN(C(=O)c2ccccc2OC(F)(F)F)C1 (centres undefined),x,-1%,-6%,x,-18%,x
O=C(Nc1ccc2nc(SCC(=O)N3CCOCC3)sc2c1)c1ccc(F)cc1,19%[46.1 µM],-19%,-11%,u,-16%,-31
O=C(COC(=O)CCN1C(=O)/C(=C\C=C\c2ccccc2)SC1=S)Nc1ccc(Br)cc1,-26%[46.1 µM],-1%,-26%,u,u,-74*
CN(C)CCO[C@@H](c1ccc(Cl)cc1)c1ccccn1,x,x,x,x,-9%,7
CC(C)(C)OC(=O)N[C@@H](Cc1ccccc1)c1nnc(SCC(N)=O)o1,x,x,x,x,0%,3
O=[N+]([O-])c1ccccc1-c1cc(-c2ccccc2)on1,x,x,x,x,x,57
Cc1nc2ccccc2c(=O)n1NC(=O)Cc1ccc(Br)cc1,u,-9%,1.8µM*,-10%,0%,19
CCOc1ccccc1CNc1ncnc2ccc(-c3c(C)noc3C)cc12,x,x,x,x,32µM*,-28
CCC1C(=O)NCCN1Cc1ccc2c(c1)CN(Cc1cccc(OC)c1OC)CCO2 (centres undefined),x,-5%,-5%,x,3%,x
CCCc1c(-c2ccc(Cl)cc2)ncn1CCc1ccccc1OC,x,-22%,-22%,x,28µM*,-61*
CCCCCc1ccc(CC(=O)Nn2c(C)nc3ccccc3c2=O)cc1,-19%,-25%,-30%,1%,x,-69*
CC(=O)c1cc(O)c2ccccc2c1O,x,x,x,x,-18%,85
